High-throughput results: PubChem, several laboratories
Shown are actives, neighbours in structure and some others; about 2.7% of the full set was active somewhere.
Shn3 3UTR inh = inhibitors of Schnurri-3 3'UTR reporter in osteoblasts. 0.52% of 360,000 active. Clone20 osteoblast Shn3 3'UTR firefly luciferase, 24 h. inhibition, % at 12.5 µM;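 active = mean inhibition of at least 75% with every replicate also reaching 75%; inconclusive = mean inhibition at least 75% but some replicate below; inactive = mean inhibition below 75%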;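 also: 0% = median of neutral control wells and 100% = pilot-screen positive control compound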
KKLEB tox = counter-screen for CF NF-kB inhibitors: cytotoxicity. 0.36% of 360,000 active. KKLEB CF airway cells viability, ATPlite luminescence, overnight; hits give low values; cells stimulated with P. aeruginosa culture filtrate. activity change (cytotoxicity), % at 5 µM;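 active = corrected activity change at or below -50% at 5 µM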
MITF TRPM1 inh = MITF TRPM1 promoter inhibition in SK-MEL-5 cells | SK-MEL-5 TRPM1 promoter luciferase, 24 h | inhibition, % at 12.5 µM | 0.83% of 330,000 active | AID 488899;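 active = mean inhibition across replicates of 60% or more, whatever share of single replicates reaches that level; inconclusive = some that reach 60%, reason not given; inactive = mean inhibition across replicates below 60%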
HIF-2a inh = inhibitors of HIF-2a. 786-0 RCC cells HIF-2a reporter, luciferase luminescence, overnight. inhibition, % at 18.8 µM. 0.72% of 360,000 active;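 active = inhibition of the luminescence signal of 40% or more relative to plate controls, in a single-dose primary screen at 18.75 µM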
CF NFkB block = cystic fibrosis NF-kB activation inhibition. KKLEB NF-kB-GFP reporter, PAF-induced, GFP fluorescence overnight. inhibition, % at 5 µM. 0.86% of 360,000 active;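 active = at least 50% inhibition at 5 µM, scaled per plate between neutral and stimulator controls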;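 also: PAF is a Pseudomonas aeruginosa culture filtrate used as stimulus; plate controls were PAF-stimulated DMSO wells for no effect and unstimulated DMSO wells for full effect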
Peg3 prom inh = reduces Peg3 promoter-driven luciferase expression in HeLa; 1.7% of 360,000 active; inhibition, % at 20 µM; AID 588405; HeLa PEG-Prom luciferase reporter, luminescence, overnight;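 active = inhibition of at least 50% at 20 µM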
Active calls of the source: *; ? = inconclusive; . = no result given.

SMILES	Shn3 3UTR inh	KKLEB tox	MITF TRPM1 inh	HIF-2a inh	CF NFkB block	Peg3 prom inh
Oc1ccc2ccccc2c1N=Nc1ccccn1	95*	3	60	-70	-15	9
C=C1C(=O)C23C(O)C1CCC2C12CCCC(C)(COC(C)=O)C1C(O)C3(O)OC2 (stereo unspecified)	94*	-91*	97*	93*	91*	107*
CCOC(=O)c1cc([N+](=O)[O-])c([N+](=O)[O-])cc1NC(C)=O	98*	-21	88*	23	60*	109*
Cc1cc(=O)oc2c3c(cc(OCC(=O)Nc4ccc(CCO)cc4)c12)OC(C)(C)CC3	91*	-10	-8	-21	6	5
O=C(Nc1ccc2nc(-c3ccco3)c(-c3ccco3)nc2c1)NC1CC1	-4	-10	-46	-48	4	-43
CCCNC(=O)C1(C)CCCN(CCOc2ccccc2)C1 (stereo unspecified)	4	14	.	6	-9	6
CC(O)(c1cccc(F)c1)c1nc(-c2cc(F)cc(F)c2)cs1 (stereo unspecified)	-15	-9	.	6	14	15
NC(Cc1ccc(Cl)cc1)c1csc(NC(=O)NCCc2ccccc2)n1 (stereo unspecified)	-11	-24	.	8	6	96*
COc1ccc(Cn2c3ccc(OC)cc3c3nc4ccccc4nc32)cc1	-12	-13	0	14	-5	16
CC(=O)NC(c1ccc(F)c(F)c1)c1nc(-c2cccc(C(=O)O)c2)cs1 (stereo unspecified)	-64	4	.	-68	-8	-231
O=C1C(Cc2ccccc2)Nc2ncnc(N3CCc4ccccc4C3)c2N1Cc1ccc(Cl)cc1 (stereo unspecified)	7	3	8	3	16	51*
COc1ccc(CNCCC(c2ccc(F)cc2)c2ccc(OC(C)C)cc2)cc1OC (stereo unspecified)	.	-1	15	13	9	110*
O=C(c1nn2c(C(F)(F)F)cc(-c3cccs3)nc2c1Br)N1CCCc2ccccc21	19	-19	0	1	35	49
O=C(c1ccc(Cl)c(Cl)c1)N1CCC(=O)N([C@H](COCc2ccc(Cl)cc2)Cc2ccccc2)CC1	.	.	.	-21	.	.
COC(=O)c1cnn(-c2nc(OC)cc(OC)n2)c1C	-13	16	-12	2	-26	-5
Cc1ccc(C(=O)Nc2cccc(C(F)(F)F)c2)cc1NC(=O)c1nccn1C	-6	3	.	-9	19	4
CCOc1cc(/C=C/C(=O)Nc2ccc(C(=O)NCCN(CC)CC)cc2)ccc1OCC(C)C	37	-34	83*	21	13	104*
Cc1nc(N2CCN(C)CC2)c2sc(=S)n(-c3ccccc3)c2n1	-11	4	-12	-108	-11	-37
COC(=O)[C@]12CCCCC=C1N(Cc1ccc(Cl)cc1Cl)C(=O)[C@H](CC(=O)N1CCCC1)C2	.	.	.	-3	.	.
O=C(CCl)Nc1ccc(N2CCCCCC2)cc1	-12	8	-11	5	-11	84*
C/C(=N\OC(=O)Nc1ccc(Cl)cc1)c1ccc(F)c(F)c1	-2	4	-25	-121	15	-58
CCC1=NN(C(=O)c2ccc(C)cc2)C(O)(c2ccc(Br)cc2)C1 (stereo unspecified)	-57	9	-22	-32	0	-18
COc1ccc(-n2c(C)c([N+](=O)[O-])c3ccc(O)c(CN4CCCCC4)c32)cc1	74	-33	18	20	73*	10
NS(=O)(=O)c1ccc(NC2=CC(=O)C(=O)c3ccccc32)cc1	-13	-24	78*	-102	94*	-2
Clc1ccc(Cn2ncc3c(N4CCCCC4)ncnc32)cc1	.	3	-4	-37	6	-21
SMILES	Shn3 3UTR inh	KKLEB tox	MITF TRPM1 inh	HIF-2a inh	CF NFkB block	Peg3 prom inh
C[C@@H]1CCCCO[C@H](CN(C)C(=O)Cc2ccccc2)[C@@H](C)CN([C@H](C)CO)C(=O)c2cc(N(C)C)ccc2O1	-30	8	.	8	-9	6
CCN1c2ccccc2N(C)C1(C)c1ccccc1 (stereo unspecified)	89*	-1	60	26	-18	-5
CC(C)(C)n1[nH]c2c3c(ccc2c1=O)C(=O)c1ccccc1C3=O	26	-8	?	-33	-16	-27
COc1ccc(CNCCC(c2ccc(F)cc2)c2ccc(OC)cc2)cc1 (stereo unspecified)	47	-7	64*	3	10	76*
C[C@@H]1CN([C@@H](C)CO)C(=O)c2cc(NS(=O)(=O)c3ccc(F)cc3)ccc2O[C@@H](C)CCCCO[C@H]1CN(C)C(=O)NC1CCCCC1	11	1	.	2	-12	21
Cc1cc(C)cc(N2C(=O)c3nccnc3C2=O)c1	-11	13	0	12	-5	0
CC(=NNC(=S)SCc1ccccc1)c1ccccn1	?	10	45	-154	29	94*
COc1ccc(NC(=O)C2Cc3c(-c4cccc(C(C)=O)c4)ccnc3O2)cc1OC (stereo unspecified)	91*	13	.	-2	-104	25
O=C(COc1c(Br)cc(Br)c2cccnc12)N1CCCCC1	-1	-6	15	-25	-9	-7
COC(=O)c1cccc(NC(=O)/C=C/c2ccc3c(c2)OCO3)c1	1	-5	4	50*	-14	-140
Oc1c(Cl)cc(CN2CCOCC2)c2cccnc12	90*	-42	55	-11	48	31
Cc1cc(C)c2c(c1)/C(=C/C(=O)c1ccc(Br)s1)C(=O)N2	50	-61*	59	4	40	52*
Cc1ccc(NC(=O)/C=C/c2ccc([N+](=O)[O-])s2)cc1	16	7	82*	-58	-42	-72
Clc1ccc(N2O[C@H]3C=C[C@@H]2C3)nc1	-22	0	.	-59	-3	-16
Fc1ccccc1-c1ccc(/C=N/Nc2nc3ccccc3[nH]2)o1	-60	-55*	-4	-184	-8	-226
CC(C)C[C@H]1CN([C@@H](Cc2ccc(O)cc2)CN2CCC[C@@H]2CN2C(=S)NC[C@@H]2Cc2ccccc2)C(=S)N1CC1CCCCCC1	-3	-6	.	-12	3	-8
C[C@@H]1NC(=O)N[C@@H]1CCCCCC(=O)O	17	-64*	-6	6	-11	12
NCCc1nnc(SCc2c(Cl)cccc2Cl)o1	-7	-1	-5	17	-9	4
COCCNCCCOc1ccc(Cl)cc1Br	-6	6	-4	-6	8	-10
CCCCN(CC)CCNC(=O)c1cc2c(-c3ccc(Cl)cc3)nn(C)c2s1	-14	-2	68*	31	-5	103*
